PubChem BioAssay (NCATS)
Records with an inconclusive call do not appear. Where a call stands in place of a potency, no number is given. Unmarked numbers belong to inactive results. Activity calls are given as the source filed them. The call rests on the fitted dose curve; tested in HEK293 reporter line.

Assay: qHTS for Inhibitors of the Functional Ribonucleoprotein Complex (vRNP) of Lassa (LASV) Arenavirus: LASV Primary Screen - GLuc reporter signal (AID 1347082); further: nearly all actives have a fitted effect of over 60% in size
Conditions: LASV minigenome vRNP, Gaussia luciferase reporter; series mostly up to 57.5 µM

| SMILES | Potency |
| --- | --- |
| CCOC(=O)n1ccn(C)c1=S | inactive |
| C#C[C@]1(OC(C)=O)CC[C@H]2[C@@H]3CCC4=C/C(=N/O)CC[C@@H]4[C@H]3CC[C@@]21CC | inactive |
| Oc1ccc(CCNCCCCCCNCCc2ccccc2)cc1O | inactive |
| OC(C#CCN1CCCC1)(c1ccccc1)c1ccccc1 | inactive |
| CCC(CC)(CC(=O)Nc1cccc(/C=C/c2nc(C3CCC3)cs2)c1)C(=O)O | inactive |
| CN1CCCN(C(c2ccccc2)c2ccc(Cl)cc2)CC1 (stereo not drawn) | inactive |
| Nc1ccn(C2CO[C@H](CO)O2)c(=O)n1 (stereo partly drawn) | inactive |
| CC1(C)OC[C@@H](COC(=O)CCc2ccc(OC[C@@H](O)CNCCNC(=O)N3CCOCC3)cc2)O1 | inactive |
| CCN(CC)C(=O)Nc1ccc(OCC(O)CNC(C)(C)C)c(C(C)=O)c1 (stereo not drawn) | inactive |
| COc1cc(OC)cc(OC)c1 | inactive |
| CCN(CCCc1ccccc1)CCCc1ccccc1 | inactive |
| CN1CCCN=C1/C=C/c1cccs1 | inactive |
| CC1(C)[C@@H](OC(=O)CCC(=O)O)CC[C@]2(C)[C@H]3C(=O)C=C4[C@@H]5C[C@@](C)(C(=O)O)CC[C@]5(C)CC[C@@]4(C)[C@]3(C)CC[C@@H]12 | inactive |
| CO/N=C(/C(=O)N[C@@H]1C(=O)N2C(C(=O)O)=C(Cn3nnc(C)n3)CS[C@H]12)c1csc(N)n1 | inactive |
| CCCOc1ccc(C(=O)OCCN(CC)CC)cc1N | inactive |
| Clc1ccc(C(Cn2ccnc2)OCc2ccsc2Cl)c(Cl)c1 (stereo not drawn) | inactive |
| N=C(N)c1ccc(OCCCOc2ccc(C(=N)N)cc2)cc1 | inactive |
| CCC(=O)O[C@]1(C(=O)SCF)[C@H](C)C[C@H]2[C@@H]3C[C@H](F)C4=CC(=O)C=C[C@]4(C)[C@@]3(F)[C@@H](O)C[C@@]21C | inactive |
| CCN(CC)CC1CCCCN1CC(=O)N1c2ccccc2C(=O)Nc2cccnc21 (stereo not drawn) | inactive |
| COc1ccc(CCC(C)=O)cc1 | inactive |
| Cc1ccc(/C=N/n2c(-c3ccccc3)csc2=S)cc1 | inactive |
| CC[N+](CC)(CC(=O)Nc1c(C)cccc1C)Cc1ccccc1 | inactive |
| O=C1C(c2[nH]c3ccccc3c2O)=Nc2ccccc21 | inactive |

Assay: qHTS for Inhibitors of the Functional Ribonucleoprotein Complex (vRNP) of Lassa (LASV) Arenavirus: Viability assay - alamar blue signal for LASV Primary Screen (AID 1347083); further: nearly all actives have a fitted effect of over 80% in size
Conditions: cell viability, alamar blue fluorescence (LASV minigenome counter-screen); series mostly up to 57.5 µM

| SMILES | Potency | activity change, negative = reduced viability |
| --- | --- | --- |
| O=C(/C=C/c1ccc(O)c(O)c1)O[C@@H]1C[C@@](OC(=O)/C=C/c2ccc(O)c(O)c2)(C(=O)O)C[C@@H](O)[C@@H]1O | inactive | – |
| COc1nc(C)nc(Cl)c1NC1=NCCN1 | inactive | – |
| Cc1oc(-c2ccccc2)nc1CCC(=O)c1ccc(CC2SC(=O)NC2=O)cc1 (stereo not drawn) | inactive | – |
| CCCCN1CCCC1C(=O)Nc1c(C)cc(C)cc1C (stereo not drawn) | inactive | – |
| C[C@H]1NCc2cc(-c3ccc4c(=O)c(C(=O)O)cn(C5CC5)c4c3OC(F)F)ccc21 | inactive | – |
| CCCCCCOC(=O)NC(=N)c1ccc(NCc2nc3cc(C(=O)N(CCC(=O)OCC)c4ccccn4)ccc3n2C)cc1 | inactive | – |
| CC(=O)Nc1ccc(OCCOCCOc2ccc(NC(C)=O)cc2)cc1 | inactive | – |
| CC(C)NCCCC1(C(N)=O)c2ccccc2-c2ccccc21 | inactive | – |
| CCCc1ncc(C[n+]2ccccc2C)c(N)n1 | inactive | – |
| CCc1cc(Cl)c(OC)c(C(=O)NC[C@@H]2CCCN2CC)c1O | inactive | – |
| CCN(CC)C(=O)C1CN2CCc3cc(OC)c(OC)cc3C2CC1OC(C)=O (stereo not drawn) | inactive | – |
| CCOc1ccc(NC(C)=O)cc1 | inactive | – |
| Cc1c(Cl)cccc1Nc1ccccc1C(=O)O | inactive | – |
| O=c1[nH]c2cc(C(F)(F)F)c(N3CCOCC3)cc2n(CP(=O)(O)O)c1=O | inactive | – |
| CNC1CCCN(c2c(F)cc3c(=O)c(C(=O)O)cn(C4CC4)c3c2OC)C1 (stereo not drawn) | inactive | – |
| N[C@@H](Cc1ccc(O)cc1)C(=O)O | – | 15.7% [at 11.5 µM] |
| CCOC(CN1CCN(CC(C)C(=O)c2ccccc2)CC1)c1ccccc1 (stereo not drawn) | inactive | – |
| CCOC(=O)n1ccn(C)c1=S | inactive | – |
| C#C[C@]1(OC(C)=O)CC[C@H]2[C@@H]3CCC4=C/C(=N/O)CC[C@@H]4[C@H]3CC[C@@]21CC | inactive | – |
| Oc1ccc(CCNCCCCCCNCCc2ccccc2)cc1O | inactive | – |

| SMILES | Potency | activity change, negative = reduced viability |
| --- | --- | --- |
| OC(C#CCN1CCCC1)(c1ccccc1)c1ccccc1 | inactive | – |
| CCC(CC)(CC(=O)Nc1cccc(/C=C/c2nc(C3CCC3)cs2)c1)C(=O)O | inactive | – |
| CN1CCCN(C(c2ccccc2)c2ccc(Cl)cc2)CC1 (stereo not drawn) | inactive | – |
| Nc1ccn(C2CO[C@H](CO)O2)c(=O)n1 (stereo partly drawn) | inactive | – |
| CC1(C)OC[C@@H](COC(=O)CCc2ccc(OC[C@@H](O)CNCCNC(=O)N3CCOCC3)cc2)O1 | inactive | – |
| CCN(CC)C(=O)Nc1ccc(OCC(O)CNC(C)(C)C)c(C(C)=O)c1 (stereo not drawn) | inactive | – |
| COc1cc(OC)cc(OC)c1 | inactive | – |
| CCN(CCCc1ccccc1)CCCc1ccccc1 | inactive | – |
| CN1CCCN=C1/C=C/c1cccs1 | inactive | – |
| CC1(C)[C@@H](OC(=O)CCC(=O)O)CC[C@]2(C)[C@H]3C(=O)C=C4[C@@H]5C[C@@](C)(C(=O)O)CC[C@]5(C)CC[C@@]4(C)[C@]3(C)CC[C@@H]12 | inactive | – |
| CO/N=C(/C(=O)N[C@@H]1C(=O)N2C(C(=O)O)=C(Cn3nnc(C)n3)CS[C@H]12)c1csc(N)n1 | inactive | – |
| CCCOc1ccc(C(=O)OCCN(CC)CC)cc1N | inactive | – |
| Clc1ccc(C(Cn2ccnc2)OCc2ccsc2Cl)c(Cl)c1 (stereo not drawn) | inactive | – |
| N=C(N)c1ccc(OCCCOc2ccc(C(=N)N)cc2)cc1 | inactive | – |
| CCC(=O)O[C@]1(C(=O)SCF)[C@H](C)C[C@H]2[C@@H]3C[C@H](F)C4=CC(=O)C=C[C@]4(C)[C@@]3(F)[C@@H](O)C[C@@]21C | inactive | – |
| CCN(CC)CC1CCCCN1CC(=O)N1c2ccccc2C(=O)Nc2cccnc21 (stereo not drawn) | inactive | – |
| COc1ccc(CCC(C)=O)cc1 | inactive | – |
| Cc1ccc(/C=N/n2c(-c3ccccc3)csc2=S)cc1 | inactive | – |
| CC[N+](CC)(CC(=O)Nc1c(C)cccc1C)Cc1ccccc1 | inactive | – |
| O=C1C(c2[nH]c3ccccc3c2O)=Nc2ccccc21 | inactive | – |
